Compound activity deposited in PubChem BioAssay by National Center for Advancing Translational Sciences (NCATS).
Hits are enriched below; roughly 11% of the tested compounds scored in any of these assays.
HP1b binding inh = HTS for Inhibitors of HP1-beta Chromodomain Interactions with Methylated Histone Tails; AlphaScreen HP1-beta / biotin-H3K9me3 peptide binding; Potency, µM (highest dose often 114 µM), without a hit: at the highest dose activity change, negative = inhibition, most hits filed as inhibitors; 390,000 tested, 0.56% active; Chromobox protein homolog 1 (Homo sapiens), P83916; further: potency means the concentration at half of the fitted maximal effect; nearly all actives have a fitted effect of over 70% in size
Target sequence (P83916 whole entry, looked up): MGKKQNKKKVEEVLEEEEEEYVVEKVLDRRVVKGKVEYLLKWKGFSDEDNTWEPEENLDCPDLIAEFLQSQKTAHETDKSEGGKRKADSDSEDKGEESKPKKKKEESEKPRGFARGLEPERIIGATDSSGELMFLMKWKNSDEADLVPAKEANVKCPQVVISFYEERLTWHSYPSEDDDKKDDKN
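Compound inhibition of the preformed complex between 50 nM HP1-beta and 50 nM biotinylated H3K9me3 peptide was read by AlphaScreen. Buffer was PBS pH 7.4 with 0.01% Tween-20. Incubations ran 30 min at room temperature, with 10 ug/mL donor/acceptor beads.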
BAZ2B inh = qHTS Assay for Inhibitors of BAZ2B | Bromodomain adjacent to zinc finger domain protein 2B (Homo sapiens), Q9UIF8 | AlphaScreen BAZ2B-H3K14Ac peptide displacement | Potency, µM (doses to about 114 µM), inactives show top-dose activity change, negative = inhibition, hits mostly inhibitors | 360,000 tested, 4.4% active; further: potency means the concentration at half of the fitted maximal effect; on the % scale 0 is the no-effect control and ±100 the full control effect; nearly all actives have a fitted effect of over 60% in size
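Multi-concentration screen (max 110 uM) measuring displacement of acetylated histone H3 peptide from BAZ2B by AlphaScreen, using 50 nM protein, 50 nM peptide and 10 ug/mL streptavidin donor plus Ni-chelate acceptor beads.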
JMJD2A Tudor inh = qHTS Assay for Inhibitors of JMJD2A-Tudor Domain; Lysine-specific demethylase 4A (Homo sapiens), O75164; Potency, µM (doses to about 114 µM), for the others: at the top dose activity change, negative = inhibition, actives largely listed as inhibitors; AID 504339, 2011; 390,000 tested, 4.4% active; AlphaScreen JMJD2A-Tudor / H3K4me3 peptide binding; further: potency means the concentration at half of the fitted maximal effect; on the % scale 0 is the no-effect control and ±100 the full control effect; nearly all actives have a fitted effect of over 50% in size
G9a block = qHTS Assay for Inhibitors of Histone Lysine Methyltransferase G9a; Histone-lysine N-methyltransferase EHMT2 (Homo sapiens), Q96KQ7; G9a H3K9 monomethylation, AlphaScreen, 2 h; Potency, µM (series often up to 102 µM), for inactives: at the top dose activity, negative = inhibition, hits mostly inhibitors; AID 504332, 2011; 350,000 tested, 8.8% active; further: potency means the concentration at half of the fitted maximal effect; on the % scale 0 is the no-effect control and ±100 the full control effect; nearly all actives have a fitted effect of over 75% in size
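Step 1: enzyme (final 20 nM) with compound, 15 min RT. Step 2: substrate peptide 500 nM and SAM 20 uM, 2 h RT. Step 3: anti-H3K9me1 antibody and AlphaScreen beads, 10 min, then plate read.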
L3MBTL1 block = qHTS Assay for the Inhibitors of L3MBTL1 | Lethal(3)malignant brain tumor-like protein 1 (Homo sapiens), Q9Y468 | AlphaScreen L3MBTL1–H3K9me1 peptide binding | Potency, µM (highest dose often 57.1 µM), for the others: at the highest dose activity, negative = inhibition, actives largely listed as inhibitors | 230,000 tested, 0.66% active | AID 485360, 2010; further: potency means the concentration at half of the fitted maximal effect; on the % scale 0 is the no-effect control and ±100 the full control effect; nearly all actives have a fitted effect of over 60% in size
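L3MBTL1 50 nM + b-AHA-H3(1-15)K9me1 75 nM, 30 min RT; compound added, 30 min RT; streptavidin donor/Ni-chelate acceptor beads 10 ug/mL each final, 30 min RT dark; AlphaScreen read.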
PI5P4K alpha inh = qHTS for Inhibitors of phosphatidylinositol 5-phosphate 4-kinase (PI5P4K); 330,000 tested, 1.2% active; Phosphatidylinositol 5-phosphate 4-kinase type-2 alpha (Homo sapiens), P48426; max response, %; PI5P4Kalpha enzyme, ADP-Glo luminescence, 60 min; active compounds read low; active means max response of -50% or lower; inconclusive means between -30% and -50%; inactive means -30% or higher; further: value at the top dose of about 77 µM; on the % scale 0 is the no-effect control and ±100 the full control effect
Target sequence (P48426 whole entry, looked up): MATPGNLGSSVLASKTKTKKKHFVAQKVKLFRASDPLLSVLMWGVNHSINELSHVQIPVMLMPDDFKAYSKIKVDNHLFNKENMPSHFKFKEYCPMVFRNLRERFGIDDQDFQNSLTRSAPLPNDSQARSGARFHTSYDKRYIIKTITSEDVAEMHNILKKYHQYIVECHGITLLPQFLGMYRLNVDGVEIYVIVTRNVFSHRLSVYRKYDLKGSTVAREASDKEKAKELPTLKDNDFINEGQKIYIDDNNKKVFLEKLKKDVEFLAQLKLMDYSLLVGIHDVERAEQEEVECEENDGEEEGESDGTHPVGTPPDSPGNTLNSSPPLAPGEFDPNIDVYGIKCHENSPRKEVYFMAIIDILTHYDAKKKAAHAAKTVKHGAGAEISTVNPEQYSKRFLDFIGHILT
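ADP-Glo luminescence end-point read after a 60 min room-temperature kinase reaction of PI5P4Kalpha plus substrate, initiated with ATP at 5 microM final. Buffer: 0.038 M HEPES pH 7.4, EGTA, 0.1% CHAPS, 5% DMSO.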
* marks the source's active call; other numbers are inactive results; u = inconclusive; x = not tested or not shown; [ ] = another dose, or the depositor's remark. Unless noted, the call rests on the fitted dose curve; in most records, active means well fitted inhibition curve with a large enough effect; inconclusive means small, poorly fitted or top-dose-only effect; inactive means no such curve, though single readings can be large or run the other way.

SMILES	HP1b binding inh	BAZ2B inh	JMJD2A Tudor inh	G9a block	L3MBTL1 block	PI5P4K alpha inh
CC(C)Cn1c(=O)[nH]c2ccccc21	39%	9%	-1%	15%[59 µM]	x	0
CSC1=C(C#N)C(CC(C)C)C2=C(CCCC2=O)N1 (centres undefined)	43%	8%	-9%	-3%	7%	0
COc1ccc(NC(=O)Cc2ccc(NC(=O)N3CCCCc4ccccc43)cc2)c(OC)c1	14%	-35%	-33%	-9%[59 µM]	x	x
CN=C1NN=C(c2cc(C)n(-c3ccc(Cl)cc3)c2C)CS1	-15%	x	u	32µM*	0%	-6
O=C(Cc1cccs1)Nc1ccccn1	29%	u	-14%	u	-9%[11.4 µM]	-21
Cc1nn(Cc2ccccc2)c2c1C(c1cccc(Cl)c1)C(C#N)=C(N)O2 (centres undefined)	-21%	u	u	50µM*	x	-2
CC[n+]1ccc(C[n+]2ccccc2)c2ccccc21	79µM*	10µM*	u	1.6µM*	u	-53*
Cc1cc(N2CCCCC2)nc2ccc(NC(=O)/C=C/c3ccc(OCCC(C)C)cc3)cc12	-2%	-5%	-30%	-8%[59 µM]	x	x
COc1ccccc1-c1nc2c(c(SCC(=O)Nc3ccccc3F)n1)Cc1c(CO)cnc(C)c1O2	36%	-17%	-14%	-43%[59 µM]	x	x
N#C/C(=C/c1ccccc1[N+](=O)[O-])c1nc(C2CC2)cs1	u	10µM*	89µM*	u	u	2
CCOC(=O)/C(C#N)=C1/C=CN(Cc2ccccc2)C=N1	-1%	9%	-20%	19%	-3%	x
COc1ccc(C)cc1NC(=O)Cn1c(=O)ccc2cc(S(=O)(=O)N3CCC(C)CC3)ccc21	10%[57 µM]	0%	-32%	1%[59 µM]	x	x
N#Cc1ccc(C(=O)OCC(=O)NC2CCCC2)cc1	32%	5%	-3%	45µM*	x	8
CCN1CCN(Cc2cccc(Oc3ccc(Cl)cc3)c2)CC1	12%	79µM*	-31%	u	x	x
CCc1c(C)sc(NC(=O)c2cc(-c3ccc(O)cc3)on2)c1C#N	14%	8%	-6%	45µM*	x	-30
CCc1noc(C)c1C(=O)OCC(=O)N(C)c1c(N)n(Cc2ccccc2)c(=O)[nH]c1=O	12%	10%	-1%	50µM*	-2%	1
Cc1ccc(CCNC(=O)CS(=O)Cc2nc(-c3ccccc3Cl)oc2C)cc1 (centres undefined)	69%	-27%	2%	50µM*	x	0
COC(=O)c1ccc2c(c1)N(C)S(=O)(=O)c1cnc(SCC(=O)C(C)(C)C)nc1-2	24%	-15%	-18%	5µM*	-8%	1
Clc1ccc(Cn2cc3c(n2)-c2cc4ccccc4n2C3)cc1	37%[57 µM]	x	4%[57.1 µM]	x	x	x
Cc1cccc(OCC(O)CN2CCOCC2)c1 (centres undefined)	28%	29%	6%	x	41%	4
Oc1ccc(Br)cc1-c1cc(-c2ccccc2Cl)[nH]n1	9%	1%	-22%[11.4 µM]	24%[59 µM]	-3%	9
N#Cc1c(NC(=O)c2ccccc2)sc2c1CCCCC2	9%	13%	-12%	11%[59 µM]	6%	6
CCOc1ccccc1-n1c(SCC(=O)N2CCOCC2)nnc1-c1ccccn1	23%	-34%	0%	14%[59 µM]	5%	-1
Cc1oc(-c2ccc(Cl)cc2)cc1C(=O)/C(C#N)=C/Nc1ccccc1	-2%	-8%	-18%	28µM*	-5%	-4
Cc1cc(N2Cc3ccccc3C2)ccc1C=O	-7%	-21%	-17%	50µM*	-1%	-30
SMILES	HP1b binding inh	BAZ2B inh	JMJD2A Tudor inh	G9a block	L3MBTL1 block	PI5P4K alpha inh
O=C(c1ccco1)N1CCC2(CCN(Cc3cc(C(F)(F)F)cc(C(F)(F)F)c3)CC2)CC1	x	x	x	2%[12.7 µM]	x	x
O=c1ccc(C(F)(F)F)cn1Cc1cc(=O)n2cc(Br)ccc2n1	17%	79µM*	-30%	4.5µM*	u	u
Cc1cc(C)c2c(c1)N[C@H](c1cccs1)[C@@H]1CCO[C@H]21	27%	-3%	-10%	3%	-4%	-3
COc1ccc(C(=O)NNC(=S)Nc2ccccc2)cc1	15%	-3%	-4%	45µM*	-21%	0
CC1(C)OC(=O)C(=Cc2ccc(-c3ccc(S(N)(=O)=O)cc3)o2)C(=O)O1	-14%	-19%	-8%	35µM*	u	-59*
C=CCn1c(C)cc(C(=O)COC(=O)c2ccc(N)c([N+](=O)[O-])c2)c1C	-15%	u	u	u	-3%	-4
Cc1oc(-c2ccc(Cl)cc2)nc1CS(=O)CC(=O)NCc1ccccc1 (centres undefined)	49%	0%	2%	-12%	x	-13
COC(=O)c1ccccc1NC(=O)COC(=O)c1ccc(C)c(NC(=O)c2ccco2)c1	35%	23%	-17%	22%	-1%	x
Cc1c(C)n(Cc2ccccc2)c2ccc(C(=O)NCCc3ccccc3Cl)cc12	19%	-15%	u	-24%[59 µM]	x	x
O=C(NCCCN1CCN(c2ccc(F)cc2)CC1)c1ccc2nc(Cc3ccccc3)oc2c1	-9%[57 µM]	32µM*	u	-38%[59 µM]	x	x
CCCN1CNc2c(c(=O)[nH]c(=S)n2CCC)C1	20%	x	-24%	x	x	x
COc1cccc(/C=C/C(=O)N2CCN(S(=O)(=O)c3ccccc3)CC2)c1OC	29%	u	-2%	50µM*	x	1
CC1(OC(=O)c2ccc(Cl)nc2)C(=O)C=C2C=C3CCCN3C=C2C1=O (centres undefined)	u	u	45µM*	-32%[59 µM]	x	u
COc1ccc2c(c1)-c1nc(/N=C/c3ccc(O)cc3)sc1CC2	-16%	50µM*	u	u	-5%	-4
Cc1cc(C)n2cc(CSCC(=O)O)nc2n1	18%	u	-10%	45µM*	8%	7
